Source: PubChem BioAssay (Tox21)
A number with no mark means an inactive call. Results filed as inconclusive are left out. Entries that show only a call come without a potency. The source made the active and inactive calls. Unless noted, calls come from the whole dose curve; as a rule, active = well fitted curve in the direction sought with a large enough effect in the repeat runs; inconclusive = weak or mixed curves; inactive = no such curve, though single readings can be large; an effect the other way counts as inactive or inconclusive.

What was measured:
[1] = qHTS assay for small molecule agonists of the p53 signaling pathway - cell viability (AID 651633; calls by dose curve;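 note: p53RE-bla HCT reporter cells with a stable beta-lactamase p53 reporter; series mostly up to about 83 µM; nearly all actives have a fitted effect of over 30% in size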)
Outline: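 Viability counter-read: CellTiter-Glo luminescence (30 min, room temperature) in the same p53RE-bla plates. These plates had been exposed to compounds for 16 h at 37 C.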

[2] = qHTS assay for small molecules that induce genotoxicity in human embryonic kidney cells expressing luciferase-tagged ATAD5 - cell viability (AID 651634; calls by dose curve; note: nearly all actives have a fitted effect of over 25% in size)
Outline: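 Here HEK293T cells with the ATAD5 luciferase reporter are incubated with test compounds for 15.5 hr, and cytotoxicity is then gauged by measuring protease activity in live cells using fluorescence.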

[3] = qHTS assay for small molecule disruptors of the mitochondrial membrane potential - cell viability (AID 720634; calls by dose curve;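 note: human HepG2 liver cancer cells; series mostly up to about 83 µM; nearly all actives have a fitted effect of over 20% in size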)
Outline: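 Viability of HepG2 cells is scored from ATP content by luminescence; cells are exposed to compound for 1 hr at 37 C and 5% CO2, then dosed with m-MPI dye before the CellTiter-Glo reagent.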

[4] = qHTS assay for small molecule disruptors of the mitochondrial membrane potential (AID 720635); note: potency is the fitted concentration of half-maximal effect
Outline: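 Mitochondrial membrane potential tracked with Mito-MPS dye, red aggregates (ex 540/em 590 nm) against green monomers (ex 490/em 535 nm). Compound treatment 1 hr at 37C, dye 30 min in HepG2.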

[5] = qHTS assay to test for compound auto fluorescence at 590 nm (red) in HepG2 cells (AID 720674)
Outline: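 We screened compounds on adherent HepG2 cells, incubating them for an hour at 37 C in 5% CO2 before reading emission at 590 nm under 540 nm excitation; values reflect equivalence to Rose Bengal sodium fluorescence.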

[6] = qHTS assay to test for compound auto fluorescence at 535 nm (green) in HepG2 cells (AID 720675)
[7] = qHTS assay to test for compound auto fluorescence at 460 nm (blue) in HEK293 cells (AID 720678)
Outline: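 HEK293, 2,000 cells/well, 10% dialyzed FBS; attach 4-5 hr 37C; pin compound or DMSO; o/n 37C/5% CO2; fluorescence 405/460 nm; triamterene-equivalent units.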

[8] = qHTS assay to test for compound auto fluorescence at 590 nm (red) in HEK293 cells (AID 720679)
Outline: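 Intensity at 540nm excitation and 590nm emission is reported as Rose Bengal sodium-equivalent autofluorescence. Measurements followed overnight exposure (37C, 5% CO2) of HEK293 cells, 2,000 per well, to 23 nL compound.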

[9] = qHTS assay to test for compound auto fluorescence at 535 nm (green) in HEK293 cells (AID 720680)
[10] = qHTS assay to test for compound auto fluorescence at 535 nm (green) in HEK293 cell free culture (AID 720682)
Outline: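 Compounds were pin-transferred into cell-free DMEM with 10% FBS, and green fluorescence was read at excitation 485 nm and emission 535 nm. Intensities were expressed as fluorescein-equivalent values.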

[11] = qHTS assay to test for compound auto fluorescence at 590 nm (red) in HepG2 cell free culture (AID 720684)
Outline: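 Cell-free; medium MEM + 10% FBS; compound or DMSO added by pintool; read Ex 540/Em 590 nm; Rose Bengal sodium as red reference fluorophore.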

[12] = qHTS assay to test for compound auto fluorescence at 460 nm (blue) in HepG2 cell free culture (AID 720685)
Outline: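 Cell-free plates of MEM plus 10% FBS received 23 nL compound or DMSO vehicle; blue-channel (405/460 nm) intensity scored against triamterene as reference fluorophore.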

[13] = qHTS assay to test for compound auto fluorescence at 535 nm (green) in HepG2 cell free culture (AID 720686)
[14] = qHTS assay to test for compound auto fluorescence at 460 nm (blue) in HepG2 cells (AID 720687)
Outline: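 Blue-channel autofluorescence (Ex/Em 405/460 nm, triamterene-equivalent) was measured after 1 hr compound exposure at 37 C, 5% CO2. Cells were HepG2, plated overnight at 37 C in MEM plus 10% FBS.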

[15] = qHTS assay for small molecules that induce genotoxicity in human embryonic kidney cells expressing luciferase-tagged ATAD5 (AID 651632); note: nearly all actives have a fitted effect of over 15% in size
Outline: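 DMSO vehicle served as the control. HEK293T reporter cells, 16 hr at 37C, then 30 min Amplite at room temperature; ATAD5 induction is measured as luciferase activity.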

[16] = qHTS assay to test for compound auto fluorescence at 460 nm (blue) in HEK293 cell free culture (AID 720681)
Outline: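 Blue fluorescence (Ex 405/Em 460 nm, triamterene-equivalent) was read immediately after pin transfer of compound or DMSO into medium (DMEM, 10% FBS) without cells.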

[17] = qHTS assay to test for compound auto fluorescence at 590 nm (red) in HEK293 cell free culture (AID 720683)
Outline: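 Red-channel autofluorescence of compounds in culture medium (DMEM, 10% FBS), no cells, measured at 540/590 nm. Rose Bengal sodium is the reference fluorophore for equivalence.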

[18] = biological target: Glucocorticoid receptor (Homo sapiens) (UniProt P04150); experiment: qHTS assay to identify small molecule agonists of the glucocorticoid receptor (GR) signaling pathway (AID 720691; active = well fitted activation curve with a large enough effect in the signal ratio in the repeat runs, not every such curve was filed as active; the % refers to the signal ratio)
Outline: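 Compounds in DMSO, alongside positive controls, were added to GR-bla HeLa reporter cells and incubated 18 h at 37 C; GRE-driven beta-lactamase was detected by fluorescence after 2 h with FRET substrate at room temperature.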

[19] = biological target: Glucocorticoid receptor (Homo sapiens) (UniProt P04150); experiment: qHTS assay to identify small molecule antagonists of the glucocorticoid receptor (GR) signaling pathway (AID 720692; active = well fitted inhibition curve with a large enough effect in the signal ratio in the repeat runs, not every such curve was filed as active; the % refers to the signal ratio)
Outline: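 In a 1536-well cell format, compounds were added 4 h after seeding GR-bla HeLa cells, together with dexamethasone at 5 nM final; reporter activity was measured by FRET-substrate fluorescence following 18 h at 37 C.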

Sequence of Glucocorticoid receptor (Homo sapiens) (P04150 whole entry, looked up): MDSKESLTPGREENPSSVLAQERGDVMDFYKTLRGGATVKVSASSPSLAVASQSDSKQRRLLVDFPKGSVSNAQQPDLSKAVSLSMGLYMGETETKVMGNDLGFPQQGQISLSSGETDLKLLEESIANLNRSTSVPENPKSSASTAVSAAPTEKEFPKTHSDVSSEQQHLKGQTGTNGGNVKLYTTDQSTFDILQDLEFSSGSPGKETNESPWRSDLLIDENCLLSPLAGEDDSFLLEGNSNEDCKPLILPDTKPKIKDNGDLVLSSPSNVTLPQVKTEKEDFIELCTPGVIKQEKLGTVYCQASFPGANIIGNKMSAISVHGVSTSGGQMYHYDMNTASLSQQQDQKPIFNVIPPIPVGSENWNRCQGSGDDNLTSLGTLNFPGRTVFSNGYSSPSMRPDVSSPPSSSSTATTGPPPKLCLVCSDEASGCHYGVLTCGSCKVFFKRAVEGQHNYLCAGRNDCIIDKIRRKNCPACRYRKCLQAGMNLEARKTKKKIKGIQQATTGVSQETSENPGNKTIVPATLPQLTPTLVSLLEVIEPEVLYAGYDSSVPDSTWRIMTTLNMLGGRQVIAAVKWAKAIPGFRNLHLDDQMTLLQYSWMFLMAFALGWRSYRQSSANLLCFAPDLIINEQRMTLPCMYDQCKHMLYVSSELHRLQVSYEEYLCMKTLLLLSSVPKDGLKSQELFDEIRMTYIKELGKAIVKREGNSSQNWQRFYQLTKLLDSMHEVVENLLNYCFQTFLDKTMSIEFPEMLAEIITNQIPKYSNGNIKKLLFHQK

| SMILES | Potency [1] | Potency [2] | Potency [3] | Potency [4] | outcome [5] | outcome [6] | Potency [7] | outcome [8] | outcome [9] | outcome [10] | outcome [11] | outcome [12] | outcome [13] | outcome [14] | Potency [15] | Potency [16] | outcome [17] | Potency [18] | Potency [19] |
| --- | --- | --- | --- | --- | --- | --- | --- | --- | --- | --- | --- | --- | --- | --- | --- | --- | --- | --- | --- |
| COc1ccc(/C=C/c2cc(OC)cc(=O)o2)cc1 | inactive | inactive | inactive | inactive | inactive | inactive | inactive | inactive | inactive | inactive | inactive | inactive | inactive | inactive |  |  |  |  |  |
| CC(C)(C(=O)O)c1ccc(C(O)CCCN2CCC(C(O)(c3ccccc3)c3ccccc3)CC2)cc1 (stereo unspecified) |  | inactive | inactive | inactive | inactive | inactive | inactive | inactive | inactive | inactive | inactive | inactive | inactive | inactive | inactive | inactive | inactive | inactive | inactive |
| CC(C)=CCC[C@H](C)CCO |  | inactive | inactive |  | inactive | inactive | inactive |  | inactive | inactive | inactive | inactive | inactive | inactive | inactive | inactive | inactive |  |  |
| O=c1[nH]nc(-c2ccc([N+](=O)[O-])o2)o1 | inactive |  |  | 43.3 µM (active) | inactive | inactive | inactive |  | inactive | inactive |  | inactive | inactive | inactive | inactive | inactive | inactive | inactive | inactive |
| FC(F)(Cl)C(F)(Cl)Cl | inactive | inactive | inactive |  | inactive | inactive | inactive | inactive | inactive | inactive | inactive | inactive | inactive | inactive |  | inactive | inactive |  |  |
| CCCCCCCCNC |  | inactive | inactive | inactive | inactive | inactive | inactive |  | inactive | inactive | inactive |  | inactive | inactive |  | inactive | inactive | inactive | inactive |
